Measured values from PubChem BioAssay AID540333 (Southern Research Specialized Biocontainment Screening …, 2011).
Among all 10,000 compounds or so, about 320 (3.2%) were called active. Rule as the data show it: active = CPE inhibition mostly above about 9.1% (no sharp cut-off); inactive = mostly below about 7.2%. What follows is part of a selection rich in actives, with near analogues and random picks from the rest.

Assay: Dengue virus cytopathic effect inhibitors, cell-based, CPE readout, HTS (AID 540333)
Details: Dengue virus CPE inhibition in host cells, at 20 µM; stronger effect = higher value

SMILES	CPE inhibition
CCc1nnc(N/N=C/c2cccs2)n1N	2.18% (inactive)
Cc1cc(-c2n[nH]c(=S)n2/N=C/c2cccc([N+](=O)[O-])c2)n[nH]1	0.265% (inactive)
COc1ccc(NC(=O)CSc2ccccc2)cc1S(=O)(=O)N1CCCCC1	inactive
Cc1nn(-c2ccccc2)c(N2CCCC2)c1/C=N/NC(=O)c1cc(-c2ccccc2)nc2ccccc12	2.99% (inactive)
O=C1c2cccc3cccc(c23)C(=O)N1CCN1CCN(CC(O)COc2ccc3ccccc3c2)CC1 (centres undefined)	inactive
COc1ccc2c(c1)-c1nc(/N=C/c3ccc(O)c(OC)c3)sc1CC2	1.8% (inactive)
O=C(CN1CCN(c2ccccc2)CC1)Nc1ccccc1Sc1ccccc1	15.7% (active)
O=S1(=O)CCC(NC(=S)N2CCCCC2)C1 (centres undefined)	inactive
COC(=O)CNC(=O)C1Nc2ccc(OC(F)(F)F)cc2C2C=CCC12 (centres undefined)	0.595% (inactive)
O=C(N=C1c2ccccc2CN1c1ccccc1)c1cccc([N+](=O)[O-])c1	inactive
CC12CCC(C(=O)N(c3ccc(Cl)cc3)C1=O)C2(C)C (centres undefined)	inactive
Cn1c(C=O)c(C#CC(C)(C)O)c2ccccc21	4.96% (inactive)
N/C(=N\OCC(=O)Nc1ccccc1)c1nonc1N	0.24% (inactive)
COC(=O)[C@@]1(Cc2ccc(F)cc2)[C@H]2c3cc(C(=O)N(C)C)n(CCc4ccc(OC)c(Br)c4)c3C[C@H]2CN1C(=O)c1ccccc1	21.7% (active)
O=C(COC(=O)CNS(=O)(=O)c1cccc(Br)c1)Nc1ccccc1Sc1ccccc1	inactive
CN(C)S(=O)(=O)n1cnc([C@@H]2[C@H]3C(=O)OC[C@@H]3C[C@@]23N=CN(Cc2ccccc2)C3=O)c1	0.215% (inactive)
CC1(C(=O)NCCc2c[nH]c3ccccc23)C=CCN1C(=O)c1ccccc1 (centres undefined)	1.21% (inactive)
CCN(CC)S(=O)(=O)c1ccc2oc(C(=O)N3CCc4ccccc4C3)c(C)c2c1	0.865% (inactive)
O=C(COC(=O)C1(c2ccccc2F)CCCC1)Nc1ncc(C(F)(F)F)cc1Cl	0.45% (inactive)
O=C(N/N=C/c1cc(Cl)cc([N+](=O)[O-])c1O)NC12CC3CC(CC(C3)C1)C2	15.6% (active)
O=C(Nc1nnc(C2CC2)s1)c1cc([N+](=O)[O-])ccc1N1CCCCC1	inactive
O=C(Nc1nc2c(s1)CCCC2)c1cc(-c2ccccc2)nc2ccccc12	5.19% (inactive)
N#Cc1ccsc1NC(=O)CN(Cc1ccccc1)Cc1ccccc1	9.87% (active)

SMILES	CPE inhibition
COC(=O)c1ccc(CNC(=O)COC(=O)C23CC4CC(CC(C4)C2)C3)cc1	inactive
Cc1cc(C)nc(N/N=C/C2=C(N3CCOCC3)C(=C\c3ccc(Cl)cc3)/CC2)n1	15.6% (active)
CCOC(=O)c1ccc(NC(=O)c2c(N)n(Cc3ccccc3)c(=O)[nH]c2=O)cc1	inactive
CCOC(=O)c1c(C)[nH]c(C)c1C(=O)COC(=O)/C=C/c1ccc(OC(F)F)cc1	10.1% (active)
Cc1cc(-c2n[nH]c(=S)n2/N=C/c2ccccc2[N+](=O)[O-])n[nH]1	0.73% (inactive)
CCOC(=O)c1c(C)[nH]c(C(=O)N/N=C\c2ccccc2Cl)c1C	3.76% (inactive)
CC1C=CCC2C(=O)N(c3ccc(Cl)cc3O)C(=O)C12 (centres undefined)	28.6% (active)
Cc1cccc(Oc2nc3ccccn3c(=O)c2/C=C(\C#N)C(=O)NC2CCS(=O)(=O)C2)c1 (centres undefined)	1.43% (inactive)
COC(=O)c1ccccc1NC(=S)N(Cc1ccc2c(c1)OCO2)Cc1cc2cc(OC)ccc2[nH]c1=O	3.25% (inactive)
CCOC(=O)/C=C(/C)N1N=C(c2ccc(OC)cc2)CC1c1cccc([N+](=O)[O-])c1 (centres undefined)	0.895% (inactive)
COc1ccc(COc2ccccc2C(=O)NCc2ccccc2)cc1F	1.67% (inactive)
CC(C)c1nc(C#N)c(N2CCOCC2)o1	inactive
CNC(=O)CSc1nnc(SCCC(=O)O)s1	0.415% (inactive)
CCN(Cc1ccccc1)c1ccc(/C=N/NS(=O)(=O)c2ccc(C)c([N+](=O)[O-])c2)cc1	0.46% (inactive)
Cc1ccc(C(=O)c2ccccc2C(=O)OCC(=O)NCCc2ccc(Cl)cc2Cl)cc1	22.8% (active)
O=C(COC(=O)c1ccccc1-c1nc2ccccc2s1)NC1CCS(=O)(=O)C1 (centres undefined)	inactive
Cc1ccccc1N=Cc1cc2c(cc1O)OC(N)=C(C#N)C2c1ccccc1 (centres undefined)	0.055% (inactive)
S=C(c1ccc(-c2ccccc2Cl)o1)N1CCCCC1	2.92% (inactive)
CCO[C@@H]1OC(C(=O)O)=C[C@H](c2cn(C(C)=O)c3ccccc23)[C@H]1CCCO	inactive
CCOC(=O)c1c(C)[nH]c(C)c1C(=O)CSc1nc2ccccc2c(=O)n1-c1ccc(C)cc1	inactive
O=C(OC(C(=O)Nc1cc(Cl)cc(Cl)c1)c1ccccc1)C1=COCCO1 (centres undefined)	32.8% (active)
COc1ccc(NC(=O)/C=C/c2ccccc2[N+](=O)[O-])c(OC)c1	0.44% (inactive)
Cc1ccc(S(=O)(=O)Nc2cc(=O)[nH]c(SCc3ccccc3Cl)n2)cc1	inactive

SMILES	CPE inhibition
CN(C(=O)COC(=O)c1cc(-c2ccccc2Cl)nc2ccccc12)C1CCS(=O)(=O)C1 (centres undefined)	inactive
COCCCN(C(=S)Nc1ccc(C)cc1Cl)C(C)c1ccncc1 (centres undefined)	inactive
Fc1cccc(NC(=S)NCCN2CCOCC2)c1	0.255% (inactive)
O=C1C=C(c2cc(C(F)(F)F)cc(C(F)(F)F)c2)C[C@@H](c2ccc3c(c2)OCO3)C1	17.9% (active)
O=C(NCc1nnc(SCc2ccc(C(F)(F)F)cc2)n1-c1ccccc1)C12CC3CC(CC(C3)C1)C2	9.12% (active)
COc1cc(C(=O)NC(=S)N(CCc2ccccc2)CCc2ccccc2)cc(OC)c1OC	inactive
COc1cc2c(cc1OC)C(C)N(C(=O)c1ccc(Br)o1)CC2 (centres undefined)	inactive
Cc1cccc(NC(=S)N2CCCCCC2)c1	0.335% (inactive)
CCCCNc1c(-c2cccc(-c3ccc(OC)cc3)c2)nc2cc(C)ccn12	inactive
CC(=O)NN1C(=O)/C(=C/c2ccc(C(C)C)cc2)SC1=S	inactive
CSc1sc(C)cc1/C=N/O	inactive
O=C(CN1CCN(Cc2ccccc2)CC1)Nc1ccc(S(=O)(=O)N2CCOCC2)cc1	inactive
CC1CCN(C(=O)CCc2ccc(Oc3cc([N+](=O)[O-])cc([N+](=O)[O-])c3)cc2)CC1	6.92% (inactive)
CC(C)(C)OC(=O)C[C@H]1C/C=C\C[C@@H](CC(=O)N(CCO)Cc2ccccc2)C(=O)N[C@@H](c2ccccc2)COC1=O	inactive
COC(=O)c1c(NC(=O)CC2Sc3ccc(C(F)(F)F)cc3NC2=O)sc(C)c1C (centres undefined)	0.71% (inactive)
CCN(Cc1ccccc1)c1ccc(/C=N/NC(=S)NC(C)C)cc1	30.1% (active)
CC1=C(C(=O)Nc2ccc(F)c(F)c2)C(c2cccs2)NC(=S)N1 (centres undefined)	0.675% (inactive)
CCC(=O)N/N=C(\C)CC(=O)Nc1ccc(Cl)cc1	0.01% (inactive)
CC1(C)CC(=O)C2=C(C1)NC1=C(C(=O)c3ccccc31)C2c1ccc(O)cc1 (centres undefined)	2.13% (inactive)
Cc1ccc(OCC(=O)Nc2cc(S(=O)(=O)N3CCCCC3)ccc2C)c([N+](=O)[O-])n1	3.06% (inactive)
O=C(COc1ccc2c(-c3ccccc3)cc(=O)oc2c1)NCc1cccs1	0.675% (inactive)
C=CCn1c(SCC(=O)c2[nH]c(C)c(C(=O)OCC)c2C)nc2scc(-c3ccc(OC)cc3)c2c1=O	inactive
COC(=O)CN1C(c2ccc(OC)cc2)=Nc2ccc(Cl)cc2C1c1ccccc1 (centres undefined)	7.85% (inactive)

SMILES	CPE inhibition
Cc1ccc(C2CC(=O)C=C(NCC(C)C)C2)cc1 (centres undefined)	inactive
CC1c2ccccc2SC(CCCN(C)C)c2ccccc21 (centres undefined)	inactive
C[C@]1(C(=O)NCCc2c[nH]c3ccccc23)C=C[C@@H](Cc2ccccc2)N1C(=O)c1ccccc1	19.4% (active)
S=C(Nc1ccccc1Cl)N1CCCCC1	inactive
COc1ccc(C2CC(c3ccccc3OC(C)=O)=NN2C(=O)/C=C/c2ccccc2)cc1 (centres undefined)	7.79% (active)
O=C(Nc1nc(-c2ccc(Oc3ccccc3)cc2)cs1)C1=COCCO1	10.7% (active)
O=C1[C@@H]2[C@@H]3C[C@@H]([C@H]4ON=C(c5ccc(Cl)cc5Cl)[C@@H]34)[C@@H]2C(=O)N1C1CCCCC1	14.8% (active)
O=C(Nc1nc(-c2cccs2)cs1)C1=COCCO1	inactive
Cc1ccc(NC(=O)COC(=O)c2ccccc2Nc2ccccc2)cc1	1.36% (inactive)
CN(CC(=O)Nc1ccc(S(=O)(=O)N2CCCC2)cc1)Cc1ccc(Cl)cc1Cl	13.3% (active)
Cc1cccc(OCCCC(=O)Nc2ccc(N(C)C)cc2)c1	0.66% (inactive)
Cc1[nH][nH]c(=O)c1C	0.36% (inactive)
Cc1onc(-c2c(F)cccc2Cl)c1C(=O)NC(=S)NCc1cccnc1	inactive
Cc1cccc(-n2c(C)cc(/C=C3\C(=N)N4N=C(CC(C)C)SC4=NC3=O)c2C)c1	0.575% (inactive)
O=C1C(Cc2ccc(F)cc2)SC(=Nc2ccccc2)N1c1ccccc1 (centres undefined)	1.01% (inactive)
O=C(NC(=S)Nc1ccccn1)c1ccco1	1.33% (inactive)
COc1ccc([C@@H]2C(C#N)=C(N)S[C@@H](c3ccccc3)[C@@H]2[N+](=O)[O-])cc1	0.405% (inactive)
COc1ccc2oc(=O)c(/C(C)=N/Nc3nc(-c4cc(C)ccc4C)cs3)cc2c1	inactive
c1cnc2cc(-c3ccsc3)ncc2c1	0.12% (inactive)
O=C(Nc1ccc(F)cc1)C(c1ccccc1)N1CCN(S(=O)(=O)c2ccc3ccccc3c2)CC1 (centres undefined)	2% (inactive)
